High-throughput results: PubChem, The Scripps Research Institute Molecular Screening Center
M1 ag: human M1 muscarinic receptor agonism | 360,000 tested, 0.33% active | CHO-K1 hM1, Fluo-8 calcium fluorescence, agonist mode; 0% DMSO, 100% acetylcholine EC100 | P11229 | activation, % at 3 µM;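 active = activation above the run's mean compound activation plus 3 SD, cut at about 16% in these data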;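 note: peak over basal fluorescence ratio within a 140 s kinetic read after compound addition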
Target sequence (P11229 whole entry, looked up): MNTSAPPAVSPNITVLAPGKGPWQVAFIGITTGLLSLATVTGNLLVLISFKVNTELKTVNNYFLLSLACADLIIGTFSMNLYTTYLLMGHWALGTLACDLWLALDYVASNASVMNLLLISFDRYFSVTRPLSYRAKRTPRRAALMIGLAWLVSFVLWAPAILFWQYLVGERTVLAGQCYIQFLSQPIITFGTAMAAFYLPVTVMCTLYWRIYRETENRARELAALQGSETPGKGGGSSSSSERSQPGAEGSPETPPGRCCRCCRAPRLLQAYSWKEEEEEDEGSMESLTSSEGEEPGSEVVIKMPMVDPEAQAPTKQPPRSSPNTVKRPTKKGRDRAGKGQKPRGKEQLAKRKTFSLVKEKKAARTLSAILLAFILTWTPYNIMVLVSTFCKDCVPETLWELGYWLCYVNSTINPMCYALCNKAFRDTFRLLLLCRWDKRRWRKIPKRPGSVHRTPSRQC
CHO-K1 Ca ag: counter-screen for M1 agonists: effect in parental CHO-K1 cells | 360,000 tested, 0.48% active | AID 602248 | activation, % at 3 µM | Fluo-8 calcium fluorescence; scaled to maximal ATP response, vehicle zero; in the data active = activation above about 15%;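 note: untransfected CHO-K1 host cells lacking M1 receptor as counterscreen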
CHO-K1 Ca PAM: M1 PAM counterscreen hit in parental CHO-K1 cells; ATP EC20, Fluo-8 calcium fluorescence; 0% at ATP EC20, 100% at ATP max; activation, % at 3 µM; 360,000 tested, 0.02% active; AID 602247;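 active = activation above the run cutoff, the mean activation of all test compounds plus 3 SD, cut at about 40% in these data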;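 note: peak over basal fluorescence ratio in a 140 s read after ATP addition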
CHRM1 antagonist: human CHRM1 antagonism | P11229 | AID 588852 | 360,000 tested, 1.3% active | inhibition, % at 3 µM | CHO-K1 hM1, Fluo-8 calcium fluorescence, ACh EC80 antagonist;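 active = percent inhibition above its own plate's cutoff, namely the mean of that plate's compound wells plus 3 SD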;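 note: peak over basal fluorescence ratio during 140 s after agonist addition; 0% = ACh EC80 plus DMSO and 100% = DMSO alone without agonist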
M1 PAM: human CHRM1 positive allosteric modulation. P11229. CHO-K1 hM1, Fluo-8 calcium fluorescence, ACh EC20; 0% = ACh EC20, 100% = maximal ACh. activation, % at 3 µM. 360,000 tested, 0.088% active; in the data active = activation above about 19%, passing the limit was not always enough
CHO-K1 Ca antag: nonselective inhibitor or artifact in parental CHO-K1 cells; 360,000 tested, 0.6% active; inhibition, % at 3 µM; AID 602250; ATP-induced calcium, Fluo-8 fluorescence;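 active = inhibition above a per-plate cutoff, the plate's mean sample inhibition plus 3 SD, cut at about 24% in these data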;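 note: 0% = DMSO plus EC80 ATP and 100% = DMSO alone without ATP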
* = called active by the depositor; ! = a repeat was not active. Only some compounds are listed: those with a hit (about 2.3% of all), similar ones and a draw of the others.

SMILES | M1 ag | CHO-K1 Ca ag | CHO-K1 Ca PAM | CHRM1 antagonist | M1 PAM | CHO-K1 Ca antag
C=CCOc1ccc(/C=C\c2nc(O)c([N+](=O)[O-])c(=O)[nH]2)cc1OCC | -4.0 | 1.1 | 0.9 | -3.5 | 27.3* | -8.6
Cc1ccc(-n2sc3cc(F)ccc3c2=O)c(C)c1 | 17.5* | 14.9 | -1.8 | -8.9 | -4.1 | -0.3
c1ccc2c(Nc3ccc4c(c3)OCCO4)c3c(nc2c1)CCCC3 | -10.0 | 1.0 | 12.2 | 27.6* | -29.2 | -10.2
Cc1ccc(-c2cnc(C(O)c3ccc(Cl)cc3C)[nH]2)cc1 (stereo not drawn) | 0.1 | 1.5 | 8.4 | -12.8 | 3.4 | -6.8
CCCCn1c(=O)nc2n(-c3ccc(C)cc3)c3ccccc3cc-2c1=O | -3.6 | -0.1 | 11.2 | 2.9 | -2.3 | -4.2
O=c1c2ccc([N+](=O)[O-])cc2ncn1CCOc1ccccc1 | -0.6 | 6.5 | -1.0 | 36.4* | -11.9 | 4.0
COc1ccc(-c2cc(C(=O)Nc3cc(OC)cc(C(=O)Nc4cccc(C(F)(F)F)c4)c3)[nH]n2)cc1 | 0.7 | 0.7 | 1.1 | 41.0*! | -10.7 | 3.8
CCc1cccc(NC(=O)C2CCCN(S(=O)(=O)c3cccnc3)C2)c1 (stereo not drawn) | -2.4 | 4.4 | 6.6 | -0.4 | -0.9 | -19.8
COCCNC(=O)c1ccc(N2CC3CC(C2)c2cccc(=O)n2C3)c(NC(=O)c2ccccc2Cl)c1 (stereo not drawn) | 26.2* | 1.4 | 23.0 | -18.9 | 4.5 | -17.0
O=C(c1ccc(Cl)cc1)C(CN1CCCC1)c1ccccc1 (stereo not drawn) | -9.0 | 0.5 | -2.9 | 38.4* | -25.2 | 3.6
O=C(Nc1ccc(Cl)cn1)Nc1ccc(Cl)cn1 | -5.6 | 2.2 | 24.6 | -5.4 | 4.7 | -3.4
O=S(=O)(c1ccccc1)N1CCC(Oc2ccc(-n3cnnn3)cc2)CC1 | 2.4 | 17.7* | -11.9 | 36.7 | -15.3 | 2.5
CCOc1ccc(NC(=S)NCc2ccco2)cc1 | -8.1 | 16.7* | 16.3 | 10.8 | -5.8 | 14.1
COc1cc(-c2nc(-c3ccc4c(c3)-c3ccccc3S4(=O)=O)c(-c3ccccc3)[nH]2)cc(OC)c1OC | -2.3 | 2.4 | -0.6 | 21.9 | -5.3 | 15.5
O=C(c1ccccc1)c1ccc(OCCOCCN2CCN(Cc3ccccc3)CC2)cc1 | -4.2 | 12.2 | 9.4 | 87.3* | -26.3 | -3.9
O=C(CSc1ccc(S(=O)(=O)N2CCCC2)cn1)Nc1ccc([N+](=O)[O-])cc1C(F)(F)F | -6.2 | 3.1 | 10.5 | -0.4 | -0.2 | -13.9
Cc1ccc(S(=O)(=O)n2c(N)nc3ccccc32)cc1 | -8.5 | 2.3 | 15.9 | 98.0* | -27.0 | -19.6
COc1ccc2c(c1)OC[C@H]1[C@H]2N2C(=O)c3cc(OC)ccc3NC(=O)[C@@]2(C)[C@H]1c1ccccc1 | -6.5 | 0.3 | 5.6 | 26.5* | -20.7 | -9.1
Cc1ccc(NC(=O)CC2Oc3ccc(C)cc3NC2=O)cc1 (stereo not drawn) | -2.5 | 0.3 | 0.2 | -12.7 | 9.6 | 9.0
CN1CCN(c2ccc(NC(=O)COc3ccccc3[N+](=O)[O-])cc2)CC1 | -15.6 | 0.0 | 5.0 | -6.6 | 12.4 | 2.6
C/C(=N\NC(=S)NC(C)C)c1ccc(Cl)s1 | -9.7 | -0.2 | -3.4 | 80.9* | -24.1 | 6.6
COc1ccc(CNC(=O)c2ccc(N(C)S(=O)(=O)c3ccc(C)cc3)cc2)cc1 | 0.6 | 0.2 | -11.4 | -0.6 | 3.7 | 25.1*
Cc1ccc(-n2c(-c3ccc(Br)cc3)c[n+]3c2CCc2ccc4cccnc4c2-3)cc1 | -5.7 | 5.2 | 14.4 | 90.9* | -20.4 | 13.5
Cc1onc(-c2ccccc2Cl)c1C(O)c1ccc(F)cc1 (stereo not drawn) | -7.3 | 1.1 | 4.7 | -5.5 | 0.9 | -18.4
Cc1ccc2c(c1)N(CC(=O)Nc1ncccc1C)C(=O)C(C(C)C)O2 (stereo not drawn) | 2.4 | -0.4 | 2.1 | -1.1 | 5.3 | -4.3
SMILES | M1 ag | CHO-K1 Ca ag | CHO-K1 Ca PAM | CHRM1 antagonist | M1 PAM | CHO-K1 Ca antag
CCCCn1nnnc1NCc1ccc(N2CCCC2)cc1 | -6.1 | -0.4 | 2.3 | 90.5* | -20.4 | -3.4
CCOc1cccc2cc(C(=O)Oc3ccc(OC)cc3)c(=O)oc12 | 6.3 | 15.9* | 19.8 | -4.4 | 11.0 | -0.8
Cc1c2cnn(CC(=O)NC3CCCC3)c(=O)c2c(C)n1Cc1ccccc1 | 22.9* | 3.6 | -12.2 | -7.4 | 9.3 | -3.9
CC1=CC(C)(C)N(C(=O)CNC2CCCC2)c2cc(C)ccc21 | -7.0 | 0.1 | 8.9 | 99.3* | -23.2 | -15.8
C[C@@H]1CN([C@@H](C)CO)C(=O)c2cc(NC(=O)C3CC3)ccc2O[C@@H]1CN(C)C(=O)NC1CCCCC1 | 6.2 | 0.3 | -1.4 | -0.5 | 1.0 | -3.4
CC(C)C(NC(=O)c1ccccc1)C(=O)N1CCN(C/C=C/c2ccccc2)CC1 (stereo not drawn) | -3.4 | 0.0 | 6.4 | 5.5 | -5.6 | -14.8
Cc1ccc(C2(c3ccc(C)cc3)CC2C(=O)Nc2ccc([N+](=O)[O-])cc2O)cc1 (stereo not drawn) | 2.7 | 8.6 | 0.4 | 25.3* | -20.1 | 18.3
CCn1c(SCC(=O)NCc2ccccc2)nc2c(c1=O)SC(C)C2 (stereo not drawn) | -0.4 | -0.2 | -9.3 | -1.9 | 8.9 | 32.4*
CSCCC1NC(=O)N(CC(=O)Nc2ccc3c(c2)OCCO3)C1=O (stereo not drawn) | 3.6 | 0.3 | -16.8 | -6.8 | 8.8 | -10.7
COc1ccc(N2CCN(CCCNC(=O)C3CCC(CNc4nc(=S)[nH]c5ccccc45)CC3)CC2)cc1 (stereo not drawn) | -7.0 | 5.2 | 2.5 | -2.8 | 3.9 | -12.6
O=C(CSC1=NS(=O)(=O)c2cc(F)ccc2N1)NCc1ccccc1 | 2.5 | -0.1 | 23.8 | -12.7 | 12.4 | -2.0
CC(C)c1ccc(CN2CCC2(C)C(=O)Nc2ccc3c(c2)OCO3)cc1 (stereo not drawn) | 9.1 | 17.3* | 26.1 | -3.0 | 1.8 | -8.0
CC12CCC(C(=O)NNC(=O)c3ccccc3)(OC1=O)C2(C)C (stereo not drawn) | -3.3 | -0.4 | -20.3 | -5.6 | 4.8 | 17.6
Cn1c(=O)c2[nH]c(Cc3cccc(O)c3)nc2n(C)c1=O | -4.4 | 0.4 | 11.7 | -15.9 | 5.2 | -10.7
C=C1C(C(=O)Nc2ccc(OCC)cc2)C1C(=O)Nc1ccc(OCC)cc1 (stereo not drawn) | -3.7 | 5.4 | -4.1 | 8.4 | -1.1 | 0.5
O=C(CN1C(=O)NC2(CCCC2)C1=O)Nc1nc(-c2ccccc2)cs1 | 8.1 | 0.5 | -11.5 | -14.5 | 17.7 | 6.2
COc1cc(NC(=O)c2c(F)c(F)c(OC)c(F)c2F)ccc1NC(=O)c1cccs1 | -4.2 | 2.5 | -12.4 | -9.0 | 13.2 | 13.8
CCn1c(SCC(=O)NNC(=S)Nc2ccc(C)cc2)nnc1-c1ccc(Cl)cc1 | -6.0 | 16.2* | 27.5 | -11.8 | 11.3 | -4.7
